In all, about 220,000 compounds went through this assay and about 8,200 (3.7%) were called active.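 How the source made its calls: active means compounds that reduced the stress-induced luciferase reporter signal by more than about 70% of percent inhibition (limit read from the data); inactive means the rest.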 The list comes from a sample in which actives are over-represented; it also holds similar structures and randomly drawn compounds.
assay: blockers of ER-stress CHOP reporter expression – cell-based, unfolded protein response, luciferase reporter, primary screen (AID 2732); conditions: CHO-K1 CHOP-promoter luciferase, tunicamycin-induced, 15-18 h; at 10 µM; active compounds read high;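 further: 0% = tunicamycin plus vehicle and 100% = wells without tunicamycin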

inhibition, inactive:
O=C(Nc1cccc2c1N(C(=O)c1ccco1)CCC2)c1ccco1 -8%
COc1ccc(OC)c(C(=O)c2ccc(Cl)cc2)c1 9.86%
COc1ccc(Cl)cc1NC(=O)CCN1CCOCC1 5.05%
CCOC(=O)C1=C(C)Nc2nc3ccccc3n2C1c1cccs1 (centres undefined) 18%
S=c1[nH]nc(-c2cccs2)n1/N=C/c1cn(-c2ccccc2)nc1-c1ccc(Cl)cc1 57.5%
CC(C)(C)c1ccc(CCC2OCC(CN3CCOCC3)O2)cc1 (centres undefined) 3.73%
Cc1cccc(NC(=O)CSc2nnc(CCNC(=O)OC(C)(C)C)o2)c1C -14.5%
O=C(CCC(=O)OCc1ccc(Cl)cc1)Nc1ccccc1 0.59%
S=C(Nc1cccc(Cl)c1)Nc1ccc2cn[nH]c2c1 -22.9%
CC(C)NC(=O)c1ccc(Cl)cc1Cl 12.1%
CC(C)Nc1ncnc2c1nnn2Cc1ccccc1 21.7%
COC(=O)C1=C(C)N(C)C(=S)NC1c1ccccc1 (centres undefined) -6.17%
CCc1cc(C(=O)c2ccc(OC)cc2)c(NC(=O)CN2CCN(C)CC2)s1 9.91%
Cn1c(C(=O)O)ccc1S(=O)(=O)N(Cc1ccccc1)Cc1ccccc1 2.64%
O=C(O)C#Cc1cccc2ccccc12 -1.61%
CC1CC(C)(C)n2c(O)c(N=NC(N)=S)c3cccc1c32 (centres undefined) 21.3%
O=c1ccnc(Nc2ccc(Cl)cc2)[nH]1 -1.5%
O=C1NC[C@@H](Cc2ccc(O)cc2)N(CCc2cccc(F)c2)C1=O -6.82%
Cc1[nH]c2ccccc2c1C(=O)COC(=O)C(C)C 9.48%
Cc1ccc(-n2cnc3ncnc(-c4ccccc4)c32)cc1 -3.5%
CSc1sc(C(=O)NC(=O)NCc2cccnc2)c(C)c1-c1ccon1 28.4%
Cc1onc(-c2ccc(Cl)cc2)c1-c1ccnn1S(=O)(=O)c1ccc(Cl)cc1 57.9%
CC/C=C/C(=O)N1CC2(CC(c3cccc(NC(=O)CC)c3)=NO2)C[C@H]1C(N)=O (some centres undefined) -5.15%
O=C(O)c1cccc(NC(=O)c2cc(-c3cccc(Cl)c3)nc3ccccc23)c1 -25%
CSc1nnc(-c2ccc(C(F)(F)F)cn2)o1 -2.28%
C/C(=N\N)c1c(-c2ccccc2)c2cc(Br)ccc2[nH]c1=O -1.78%
N#CC1=C(N)Oc2c(ccc3cccnc23)C1c1ccncc1 (centres undefined) -1.42%
O=C(CSc1ccc(/C=N/NC(=O)c2cccc(F)c2)o1)Nc1ccccc1 -10.9%
CCOc1ccc(N2C(=O)CC(N(O)c3ccccc3)C2=O)cc1 (centres undefined) -34%
S=C(NCCc1ccccc1)Nc1ccccc1 -23.1%
CC(=O)Nc1ccc(C(=O)/C=C/c2ccc[nH]2)cc1 -14.3%
O=C(Cc1cccc2ccccc12)NCCC1=CCCCC1 40.1%
CN(c1ccccc1)S(=O)(=O)c1ccc(Cl)c(C(=O)OCC(=O)NCc2ccco2)c1 29.9%
CC1(C)Oc2ccc3ccc(=O)oc3c2/C(=C/NCCO)C1=O 7.95%
Cc1cc(NC(=O)CSc2nc3c(cc2C#N)CCCCC3)no1 -14.1%
Cc1ccc(Cl)c(OCC(=O)NN2CCN(C)CC2)c1 5.66%
O=C(NCc1ccc(F)cc1)C1CCC(CNc2c(N3CCOCC3)c(=O)c2=O)CC1 (centres undefined) -4.35%
CN(C(=O)Nc1ccc(Cl)cc1)n1cnc2ccccc2c1=O 20.1%
COc1ccc(/C=C2\N=C3CCCN3C2=O)cc1 -36.1%
CCn1c(SCC(=O)Nc2sc(C)c(C)c2C#N)nnc1C1CC1 5.65%
Cc1cc(-c2nc(C)c(-c3nnc(SCC(=O)Nc4ccccc4)n3C)s2)no1 5.16%
CC(C)CCn1c(CN(C)Cc2ccccc2)nc2c1c(=O)n(C)c(=O)n2C 16%
COc1ccccc1NC(=O)c1cc(Cl)nc2ccccc12 11.8%
CCOc1cc(/C=N/O)cc(Br)c1OC 23.6%
Cc1[nH]n(-c2ccc(Cl)cc2)c(=O)c1/C=N/n1c(C)nc2ccccc2c1=O 26.2%
Cc1ccc2c(C)c(C(=O)N3CCC(N4CCC(C(=O)NC5CC5)CC4)CC3)oc2c1 25.5%

inhibition, active:
Cc1ccc2nc(Nc3ccccc3O)nc(-c3ccccc3)c2c1 85.7%
Cc1ccccc1-c1nnn(CC(=O)c2ccc(S(=O)(=O)N3CCCC3)cc2)n1 76%
Cc1c(-c2ccccc2)n[nH]c1C(=O)N=Nc1c(O)[nH]c2ccccc12 106%
Cc1nc(SCC(=O)Nc2cc(C)on2)c2c3c(sc2n1)CCCC3 97.7%
O=c1c(Cl)c(NCc2ccc(F)cc2Cl)cnn1C12CC3CC(CC(C3)C1)C2 78.6%
COc1ccc(-c2cc(C3CCN(c4ncccc4[N+](=O)[O-])CC3)[nH]n2)cc1 75.9%
O=C(Nc1ccc(Cl)cc1)OCc1cc(-c2ccccc2)on1 89.7%
O=C(Nc1ccc2c(c1)CCC2)c1cccc(S(=O)(=O)N2CCN(c3ccc(F)cc3)CC2)c1 78.2%
CCCOc1ccccc1C1CC(=O)Nc2cc3c(cc21)OCO3 (centres undefined) 85.8%
OCCNc1nc2ccccc2n1-c1ncnc2sc3c(c12)CCC3 74.4%
CCOC(=O)C1=C(C)N=C2c3ccccc3C(=O)C2C1c1ccc(Br)cc1 (centres undefined) 93.1%
Cc1nc2ccccc2cc1OCc1ccc(F)cc1 74.8%
CCOc1ccc2nc(/N=C/c3nc(-c4ccccc4)oc3O)sc2c1 73.9%

Source: PubChem BioAssay AID2732 (Emory University Molecular Libraries Screening Center, 2010)
